According to PubChem BioAssay (NCATS):
Records with an inconclusive call do not appear. Active and inactive are the calls of the source. The call rests on the fitted dose curve; in most records, active means well fitted inhibition curve with a large enough effect; inconclusive means small, poorly fitted or top-dose-only effect; inactive means flat fitted curve, though single readings scatter. Where a SMILES comes first, the peptide text is derived from it. The star is where a group is joined. AMC = Cc1cc(=O)oc2cc(N*)ccc12; Cbz = O=C(OCc1ccccc1)*
On the % scale 0 is the no-effect control and ±100 the full control effect; potency means the concentration at half of the fitted maximal effect.

These molecules were tested on CRL-7250 (assay: Cytotoxic Profiling of Annotated Libraries Using Quantitative High-Throughput Screening (AID 1296008; further: nearly all actives have a fitted effect of over 60% in size)). Settings: Five cell lines viability, CellTiter-Glo ATP luminescence, 48-72 h; max response: stronger effect = lower value.
Summary of the method: (§1)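 Cells exposed to compounds for 48 or 72 hr at 37 degrees Celsius. Viability read as ATP-coupled luminescence with CellTiter-Glo after 10 min at room temperature.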
For `CN1C(=O)N(c2cc(Cl)cc(Cl)c2)C(=O)[C@@]1(C)Cc1ccc(Br)cc1`, the max response was -11.1% (inactive). In the case of `O=C(Nc1ccccc1)Nc1ccc(-c2ccc(C(=O)C3CCCC3C(=O)O)cc2)cc1` (centres undefined), the max response is reported as -3.37% (inactive). `C=C1C(O)CCC2(C)CC3(OC)OC(=O)C(C)=C3CC12` (centres undefined) was tested, and the outcome was “inactive”. With `O=C(O)c1ccnc2cc(C(OCC3CCC(F)(F)CC3)c3ccccc3Cl)[nH]c12` (centres undefined) the max response was 2.57% (inactive). In the case of `CCCCOc1nc(N)c2c(n1)N(Cc1cccc(CN3CCCC3)c1)CC(=O)N2`, the outcome is reported as “inactive”. In the case of `CC1CC=C2C1CC1(O)C(=O)CC2(C)C1(C)CO` (centres undefined), the outcome is reported as “inactive”. `O=C(OCC1=CC(Cl)C(O)C(OC(=O)c2ccccc2)C1O)c1ccccc1` (centres undefined) was tested, and the max response was 2.93% (inactive). `O=C(OC1C=C(CO)C2C(OC3OC(CO)C(O)C(O)C3O)OC=CC12O)c1ccc(O)cc1` (centres undefined) was tested, and the max response was 4.89% (inactive). `CC(=O)c1ccc(O[C@@H]2O[C@H](CO[C@@H]3OC[C@@H](O)[C@H](O)[C@H]3O)[C@@H](O)[C@H](O)[C@H]2O)cc1` was tested, and the outcome was “inactive”. In the case of `Cc1cc(=O)oc2cc(NC(=O)[C@H](CCC(=O)O)NC(=O)[C@H](CC(C)C)NC(=O)[C@H](CC(C)C)NC(=O)OCc3ccccc3)ccc12` (Cbz-Leu-Leu-Glu-{AMC}), the max response is reported as -3.16% (inactive). `Fc1ccccc1-c1nc2ccn(Cc3ccc(-c4ccc(C(F)(F)F)cc4C(F)(F)F)nn3)cc-2n1` was tested, and the max response was 1.68% (inactive).

What follows are molecules tested on HEK293 in the same assay as above. Settings: Five cell lines viability, CellTiter-Glo ATP luminescence, 48-72 h; max response: stronger effect = lower value.
Summary of the method: as §1
`O=C(/C=C/c1ccc(O)c(O)c1)O[C@@H]1[C@@H](O)[C@H](OC2CCCCC2O)O[C@H](CO)[C@H]1O` (some centres undefined) was tested, and the max response was 1.79% (inactive). For `COc1cc(C(CO)CO[C@@H]2O[C@H](CO)[C@@H](O)[C@H](O)[C@H]2O)ccc1O` (some centres undefined), the outcome was “inactive”. In the case of `CC1(C)CC2C3=CCC4[C@@]5(C)CC[C@H](OC6OCC(O)C(OC7OC(CO)C(O)C(O)C7O)C6O)C(C)(C)C5CC[C@@]4(C)[C@]3(C)C[C@H](O)[C@@]2(CO)[C@H](OC(=O)c2ccccc2)C1` (some centres undefined), the max response is reported as -22% (inactive). `C=C[C@@]1(C)CCC2=C([C@H]1OC(C)=O)[C@H](OC(C)=O)CC1[C@](C)(C(=O)OC)CC[C@H](OC(C)=O)[C@]21C` (some centres undefined) was tested, and the max response was 0.95% (inactive). For `O=C(N[C@@H]1CC[C@@H](c2cccc(F)c2F)CN(CC(F)(F)F)C1=O)N1CCC(n2c(=O)[nH]c3ncccc32)CC1`, the Potency was 16.4 µM (active). In the case of `O=c1[nH]ccc2nc(-c3ccc(CN4CCC(c5nc(-c6ccccn6)n[nH]5)CC4)cc3)c(-c3ccccc3)cc12`, the Potency is reported as 5.17 µM (active). `CC1=C2C[C@H]3OC(=O)[C@H](O)[C@@]4(O)[C@@H](C)[C@@H](O)[C@H](O)C([C@@]2(C)[C@H](O)[C@@H](O)C1)[C@@]34C` (some centres undefined) was tested, and the max response was -1.6% (inactive). In the case of `C=CC(C)(O)CC/C=C(\C)C(=O)O[C@@H]1[C@@H](O)[C@H](OC(C)(C=C)CC/C=C(\C)C(=O)O[C@@H]2O[C@H](CO)[C@@H](O)[C@H](O)[C@H]2O)O[C@H](CO)[C@H]1OC(=O)/C(C)=C/CCC(C)(O)C=C` (some centres undefined), the max response is reported as -3.95% (inactive). With `CC(C)(O)C1OC1C1=CC(=O)C2(C)OC2C1O` (centres undefined) the max response was -1.71% (inactive). With `CC1(C)CCC[C@]2(C)C1CC=C(CO)[C@H]2CC/C(=C/CO)CO` (some centres undefined) the max response was -9.82% (inactive). For `C[C@@]1(C(=O)O)CCC[C@@]2(C)C3=CC[C@H]4C[C@@]3(CC[C@H]12)CC4(O)CO` (some centres undefined), the max response was 4.94% (inactive). With `Cc1c(NC(=O)N2CCOCC2)ccc2c1c1ccccc1n2C(C)C` the max response was -7.57% (inactive). In the case of `CC[C@H]1OC(=O)[C@H](C)[C@@H](O[C@H]2C[C@@](C)(OC)[C@@H](O)[C@H](C)O2)C(C)[C@@H](O[C@@H]2O[C@H](C)C[C@H](N(C)C)[C@H]2O)[C@](C)(O)C[C@@H](C)CN(C)[C@H](C)[C@@H](O)[C@]1(C)O` (some centres undefined), the max response is reported as 1.9% (inactive). For `CC(C)c1ccc2c(c1)C(O)CC1C(C)(CO)CCCC21C` (centres undefined), the max response was -7.86% (inactive). In the case of `O=C1C[C@@]2(C(=O)N1)C(=O)N(Cc1ccc(Br)cc1F)C(=O)c1cccn12`, the outcome is reported as “inactive”. For `CC(=O)OC12CC(C)C(OC(=O)c3ccccc3)C1/C=C(/C)C(OC(=O)c1ccccc1)CC(=O)C(C)(C)/C=C/C(C)C2=O` (centres undefined), the max response was -14.7% (inactive). With `COC(=O)C(CC1(O)c2ccccc2N2C(=O)C(C)(C)N(O)C21)n1cnc2ccccc2c1=O` (centres undefined) the max response was 3.97% (inactive). In the case of `C=C1[C@@H]2CC[C@@]3(C)[C@H](c4ccoc4)OC(=O)C[C@]13O[C@H]1CC(=O)C(C)(C)[C@H](C(O)C(=O)OC)[C@]12C` (some centres undefined), the max response is reported as -5.89% (inactive). `COC(=O)C1=COC(O[C@@H]2O[C@H](CO)[C@@H](O)[C@H](O)[C@H]2O)/C(=C\COC(=O)/C=C/c2ccccc2)C1CC(=O)OCCc1ccc(O)cc1` (some centres undefined) was tested, and the max response was -5.04% (inactive). For `COc1cc(C(C)=O)ccc1O[C@@H]1O[C@H](CO[C@@H]2OC[C@@H](O)[C@H](O)[C@H]2O)[C@@H](O)[C@H](O)[C@H]1O`, the max response was -0.597% (inactive). For `CC1(C)[C@@H]2CC=C(CO[C@@H]3O[C@H](CO[C@@H]4OC[C@H](O)[C@H](O)[C@H]4O)[C@@H](O)[C@H](O)[C@H]3O)[C@H]1C2`, the max response was 2.49% (inactive). With `CCC(C)/C=C(C)/C=C/C(=O)C1CCC(O)C(C)(O)C1=O` (centres undefined) the max response was 0.989% (inactive). With `O=C(/C=C/c1ccc(O)c(O)c1)O[C@H]1[C@H](OC2CCCCC2O)O[C@H](CO)[C@@H](O)[C@@H]1O` (some centres undefined) the max response was -0.453% (inactive). For `C=C1CCC2C(C)(C)CC(O)CC2(C)C1CCC(C)CCOC(=O)CCC(=O)O` (centres undefined), the max response was -12.9% (inactive). `O=C(O)CC(CCc1ccccc1)OC1OC(CO)C(O)C(O)C1O` (centres undefined) was tested, and the max response was -5.21% (inactive). In the case of `CC(O)/C=C/C1(O)C(C)C(O)C(O[C@@H]2O[C@H](CO)[C@@H](O)[C@H](O)[C@H]2O)CC1(C)C` (some centres undefined), the max response is reported as -15.2% (inactive). In the case of `CC1(C)CC[C@]2(C(=O)O[C@@H]3O[C@H](CO)[C@@H](O)[C@H](O)[C@H]3O)CC[C@]3(C)C(=CCC4[C@@]5(C)C[C@@H](O)[C@H](O)[C@@](C)(CO)C5[C@H](O)C[C@]43C)C2[C@@H]1O` (some centres undefined), the max response is reported as -12.5% (inactive). For `CN1C(=O)N(c2cc(Cl)cc(Cl)c2)C(=O)[C@@]1(C)Cc1ccc(Br)cc1`, the max response was -15.8% (inactive). For `O=C(Nc1ccccc1)Nc1ccc(-c2ccc(C(=O)C3CCCC3C(=O)O)cc2)cc1` (centres undefined), the max response was -9.05% (inactive). With `C=C1C(O)CCC2(C)CC3(OC)OC(=O)C(C)=C3CC12` (centres undefined) the max response was 0.468% (inactive). `O=C(O)c1ccnc2cc(C(OCC3CCC(F)(F)CC3)c3ccccc3Cl)[nH]c12` (centres undefined) was tested, and the max response was 4.55% (inactive). With `CCCCOc1nc(N)c2c(n1)N(Cc1cccc(CN3CCCC3)c1)CC(=O)N2` the max response was -3.01% (inactive). With `CC1CC=C2C1CC1(O)C(=O)CC2(C)C1(C)CO` (centres undefined) the max response was -7.63% (inactive). In the case of `O=C(OCC1=CC(Cl)C(O)C(OC(=O)c2ccccc2)C1O)c1ccccc1` (centres undefined), the max response is reported as -7.58% (inactive). For `O=C(OC1C=C(CO)C2C(OC3OC(CO)C(O)C(O)C3O)OC=CC12O)c1ccc(O)cc1` (centres undefined), the max response was -1.34% (inactive). `CC(=O)c1ccc(O[C@@H]2O[C@H](CO[C@@H]3OC[C@@H](O)[C@H](O)[C@H]3O)[C@@H](O)[C@H](O)[C@H]2O)cc1` was tested, and the max response was -1.26% (inactive). `Cc1cc(=O)oc2cc(NC(=O)[C@H](CCC(=O)O)NC(=O)[C@H](CC(C)C)NC(=O)[C@H](CC(C)C)NC(=O)OCc3ccccc3)ccc12` (Cbz-Leu-Leu-Glu-{AMC}) was tested, and the max response was -3.22% (inactive). In the case of `Fc1ccccc1-c1nc2ccn(Cc3ccc(-c4ccc(C(F)(F)F)cc4C(F)(F)F)nn3)cc-2n1`, the max response is reported as -5.52% (inactive).
